High-throughput results as filed in PubChem.
This excerpt belongs to a sample that is enriched for hits.
ALR inh: human ALR oxidase inhibition via reduced H2O2; P55789; purified ALR, DTT oxidation, H2O2 HRP-luminol luminescence; inhibition, % (concentration not given with the values); hit rate 3.8% among 290,000;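 active means mean replicate inhibition above about 79%, with every replicate also reaching it, limit read from the data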
ARNT-TACC3 inh: disruptors of human ARNT/TACC3 interaction; AlphaScreen His-ARNT PAS-B/GST-TACC3 binding, luminescence; TACC3 fragment carries E629A point mutation; hit rate 0.66% among 390,000; Q9Y6A5; inhibition, % at 9.99 µM; AID 623870;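 active means mean inhibition of replicates at least 50% and at least half of replicates each reaching 50%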;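 further: 0% = complete ARNT plus TACC3 wells and 100% = ARNT alone without TACC3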
ERp5 block: ERp5 (human) disulfide isomerase inhibition; hit rate 0.05% among 350,000; AID 651711; ERp5 insulin aggregation, absorbance 650 nm, 90 min; inhibition, % at 9.99 µM; Q15084;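 active means mean replicate inhibition above about 25%, with every replicate also reaching it, limit read from the data, passing the limit was not always enough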
CendR NRP1 mod: NRP-1/CendR interaction modulation; O14786; inhibition, % at 25 µM; hit rate 0.85% among 360,000; FAM-RPARPAR peptide binding to NRP-1, fluorescence polarization;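 active means inhibition or corrected inhibition above about 18%, plus a signal ratio from 0.5 to 1.5, limit read from the data, passing the limit was not always enough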
Target sequence (O14786 whole entry, looked up): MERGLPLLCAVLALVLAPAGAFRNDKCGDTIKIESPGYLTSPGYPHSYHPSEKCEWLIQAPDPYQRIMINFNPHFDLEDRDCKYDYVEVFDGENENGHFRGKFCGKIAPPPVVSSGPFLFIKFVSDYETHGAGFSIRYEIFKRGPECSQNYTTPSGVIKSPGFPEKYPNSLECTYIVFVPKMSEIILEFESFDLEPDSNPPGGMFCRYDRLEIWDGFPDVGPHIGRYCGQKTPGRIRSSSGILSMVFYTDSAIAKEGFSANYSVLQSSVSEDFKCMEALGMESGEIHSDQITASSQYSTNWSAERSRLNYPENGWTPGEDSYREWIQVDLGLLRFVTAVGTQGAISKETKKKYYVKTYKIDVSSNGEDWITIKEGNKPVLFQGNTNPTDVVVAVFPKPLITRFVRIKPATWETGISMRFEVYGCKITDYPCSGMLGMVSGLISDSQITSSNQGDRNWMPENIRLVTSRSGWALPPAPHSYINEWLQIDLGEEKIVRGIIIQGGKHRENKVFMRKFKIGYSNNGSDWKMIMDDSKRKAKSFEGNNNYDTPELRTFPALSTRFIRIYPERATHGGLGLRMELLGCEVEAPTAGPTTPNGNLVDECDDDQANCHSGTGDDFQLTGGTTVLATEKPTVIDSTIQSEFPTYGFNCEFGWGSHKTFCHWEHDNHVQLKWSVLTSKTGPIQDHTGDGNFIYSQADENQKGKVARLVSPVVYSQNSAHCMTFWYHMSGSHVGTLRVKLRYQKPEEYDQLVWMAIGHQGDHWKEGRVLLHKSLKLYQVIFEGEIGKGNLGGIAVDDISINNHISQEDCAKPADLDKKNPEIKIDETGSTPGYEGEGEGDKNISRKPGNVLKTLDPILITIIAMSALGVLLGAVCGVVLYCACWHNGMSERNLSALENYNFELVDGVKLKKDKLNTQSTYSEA
PglD DTNB: blocks C. jejuni PglD acetyltransferase activity. hit rate 0.098% among 360,000. AID 602405. inhibition, % at 12.5 µM. purified PglD enzyme, DTNB colorimetric CoA detection; in the data active means inhibition above about 16%, passing the limit was not always enough
PDI turbidity: PDI (human) enzyme inhibition; PDI insulin aggregation turbidity, A650, 90 min; hit rate 0.052% among 350,000; inhibition, % at 10 µM; P07237;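 active means mean inhibition across replicates of 30% or more, whatever share of single replicates reach that level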
ARNT Alpha ctr-1: counter-screen for ARNT/TACC3 inhibitors: AlphaScreen artifacts | shares compounds with ARNT-TACC3 inh | His-ARNT PASB-GST AlphaScreen artifact counter-screen, luminescence | AC50, µM (top dose mostly 68 µM), for inactives: top-dose activity change, negative = signal decrease | hit rate 50% among 1,200 | AID 651705;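 active means every separate test run was called active for a drop in luminescence, with AC50 within twice the top valid dose, actives reach about 71 µM in these data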
ARNT Alpha ctr-2: produces AlphaScreen artifacts in ARNT-TACC3 counter-screen. shares compounds with ARNT-TACC3 inh. AID 720564. hit rate 70% among 45. Dual-tagged His-ARNT PASB-GST AlphaScreen artifact counter-screen. AC50, µM;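 active means luminescence drop, with half-maximal potency fitted within twice the sample's top valid dose, cut at about 70 µM in these data; inactive means the rest, including signal moving the wrong way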
The depositor's hits bear a star; · = no result given; + = active, no number; [ ] = remark or other dose.

SMILES	ALR inh	ARNT-TACC3 inh	ERp5 block	CendR NRP1 mod	PglD DTNB	PDI turbidity	ARNT Alpha ctr-1	others
C/C(=N\NC(=O)c1c[nH]c2ccccc12)c1ccc(C)o1	3	62*	·	-13	2	7	57µM*
C/C(=N/NC(=O)c1ccccn1)c1ccco1	-11	33	·	-10	1	-5	·
COc1cc(OC)cc(C(=O)Oc2c(CN3CCOCC3)cc(Cl)c3cccnc23)c1	1	41*	2	-6	-1	4	-38%
Cc1c(C(=O)N(C)C)sc2nc(-c3ccccn3)[nH]c(=O)c12	-8	72*	·	-3	-3	1	23µM*	ARNT Alpha ctr-2=15*
O=C(/C=C/c1ccccc1[N+](=O)[O-])Oc1ccccc1	4	·	·	·	·	·	·
O=C(N[C@H]1CC[C@@H](CCn2cc(-c3ccccc3)nn2)O[C@@H]1CO)c1cnccn1	·	+	1	·	3	·	-3%[42 µM]
Cc1cccc(S(=O)(=O)N2C[C@H](O)COC[C@@H]3O[C@@H](CC(=O)Nc4ccc(-c5ccccc5)cc4)CC[C@H]32)c1	·	-2	·	·	-3	·	·
Cc1ccccc1NC(=O)CSc1ccc(-c2ccccn2)nn1	-3	61*	4	10	-4	6	35µM*
CC1(c2ccccc2)NC(=O)N(CC(=O)Nc2nc(-c3ccccn3)cs2)C1=O (centres undefined)	·	61*	3	-3	3	4	56µM*
Cc1ccc(S(=O)(=O)CCC(=O)Nc2nc(-c3ccccn3)cs2)cc1	70	80*	-7	-1	-4	9	71µM*
CC(C)(C)c1cc(C(=O)NCCCn2ccnc2)cc(C(C)(C)C)c1	·	61*	2	5	1	-2	-11%
CCOC(=O)c1[nH]c2ccc(OC)cc2c1NS(=O)(=O)c1ccc(Cl)s1	66	-2	·	-10	·	0	·
Cc1cccc(C(=O)Nc2ccc(N3CCN(C(=O)c4ccco4)CC3)cc2)c1	10	-3	0	0	-2	-19	·
CC1CCCN(S(=O)(=O)c2ccc(C(=O)Nc3nnc(C4CC4)o3)cc2)C1 (centres undefined)	4	51*	1	-14	0	6	65µM*
O=[N+]([O-])c1ccc(O)c2cccnc12	-31	18	-22	7	3	3	·
Cc1ccccc1NC(=O)CSc1nnc(C)c(=O)[nH]1	-7	-2	4	5	·	-3	·
COC(=O)c1c(NC(C)=O)sc(C)c1C	·	-7	-14	-5	·	3	·
C[C@@H]1CN([C@@H](C)CO)C(=O)c2cc(C#Cc3ccccc3F)cnc2O[C@H]1CN(C)C(=O)Cc1ccccc1	·	13	-2	·	4	·	·
O=C(Nc1nc(-c2ccccn2)cs1)c1ccc([N+](=O)[O-])o1	-19	61*	-5	1	0	-1	17µM*
CCCn1c(N)c(C(=O)CSc2nnc(N)s2)c(=O)[nH]c1=O	0	5	2	-2	-1	13	·
O=C(Nc1nc(-c2ccccn2)cs1)c1cc(Cl)ccc1[N+](=O)[O-]	35	58*	3	4	·	-3	18µM*
CN1CCN(S(=O)(=O)c2cccc(C(=O)Nc3sccc3C(N)=O)c2)CC1	58	46*	-1	4	1	7	44µM*
O=C(CN1C(=O)/C(=C\c2cccs2)SC1=S)Nc1cccc(C(=O)O)c1	-6	57*	2	-14	-10	8	-10%
COC(=O)c1ccc(NC(=O)CSc2ccc(-c3ccccn3)nn2)cc1	-5	60*	-5	-1	-1	11	-37%
CO[C@@H]1CN(C)C(=O)c2cc(NC(=O)C3CCC3)ccc2OC[C@H](C)N(Cc2ccncc2)C[C@H]1C	·	·	5	·	-3	·	·
SMILES	ALR inh	ARNT-TACC3 inh	ERp5 block	CendR NRP1 mod	PglD DTNB	PDI turbidity	ARNT Alpha ctr-1	others
CC(=O)C1=C(NC(=O)c2ccc(C(F)(F)F)cc2)C[C@@H]2[C@H]1C2(C)C	5	-2	-10	0	1	-9	·
COc1ccc(CCNC(=O)CSc2nnc3ccc(-c4ccccn4)nn23)cc1	·	48*	-1	1	-2	-3	68µM*
CC(C)NC(=O)c1cc(C2CCCCN2C(=O)c2ccc(C(C)C)cc2)on1 (centres undefined)	·	·	3	7	-4	-1	·
CCC(=O)N1[C@H](CO)[C@H](c2ccc(-c3ccccc3)cc2)[C@@H]1CNC(=O)COC	·	-1	·	·	-1	·	·
O=C(N[C@H]1CC[C@H](CCn2cc(-c3ccccn3)nn2)O[C@@H]1CO)c1ccccc1	·	74*	-5	·	4	·	34µM*
Cc1cc(C)n2c(SCC(=O)N(CCC#N)c3ccc4c(c3)OCCO4)nnc2n1	·	·	4	-5	2	0	·
COCC#Cc1cnc2c(c1)C(=O)N([C@H](C)CO)C[C@H](C)[C@H](CN(C)C(=O)C1CCCCC1)O2	·	-16	-3	·	2	·	·
Cc1[nH][nH]c(=O)c1C(c1ccc(O)c(Br)c1)c1c(C)[nH][nH]c1=O	70	33*	-1	12	-5	-8	-34%
c1ccc(-c2nnc(-c3ccccn3)nc2NCC2CC2)cc1	·	·	·	·	·	·	1µM*
COc1ccc(CN(C)S(=O)(=O)c2nnc(NC(=O)c3cccc(OC)c3)s2)cc1	2	6	5	-16	2	-8	·
CN(C)C(=O)c1cccc(-c2ccc3c(c2)[C@@H]2[C@@H](CCN2C(=O)c2cccnc2)[C@@H](CO)N3)c1	·	65*	·	·	-2	·	-10%[42 µM]
Cn1nc(C(C)(C)C)cc1N1C(=O)CCC1(C)C(=O)NC1CCCCC1 (centres undefined)	·	·	1	9	-4	·	·
Cc1[nH]c2ccccc2c1C(C[N+](=O)[O-])c1ccco1 (centres undefined)	21	4	12	-12	·	-10	·
CC(C)c1cn(CC[C@@H]2CC[C@@H](NC(=O)C3CC3)[C@@H](CO)O2)nn1	·	-3	7	·	1	·	·
O=C(NCc1cc(F)cc(F)c1)[C@@H]1[C@@H](CO)[C@@H]2Cn3c(cccc3=O)[C@H]1N2C(=O)c1ccccn1	·	·	0	·	·	·	·
O=C(c1ccccn1)N1CC[C@@H]2[C@H]1c1cc(Br)ccc1N[C@@H]2CO	·	69*	1	·	-9	·	53µM*
Oc1c(CN2CCCCC2)cc(Br)c2cccnc12	·	64*	·	2	-4	1	5.6µM*
COC(=O)c1ccc2[nH]c3c(c2c1)CC(C)CC3 (centres undefined)	93*	21*	1	1	7	-1	-30%
Cc1cc(NC(c2ccc(Cl)cc2)c2ccc3cccnc3c2O)no1 (centres undefined)	0	55*	·	13	-1	0	10µM*
O=C(C[C@H]1CC[C@@H](NC(=O)c2ccccc2)[C@H](CO)O1)Nc1ccc(-c2ccccc2)cc1	·	51*	-2	·	2	·	-1%[42 µM]
